The term inhibition denotes the change of the read-out against control, counted positive when it falls.

About 200 (20%) of roughly 1,000 compounds were called active. Only a sample is shown. Results with a measured potency or affinity are listed apart. Values without a mark were called inactive. Cut-off read from the data, not from the text of the source: active = inhibition above about 55%; inactive = the rest.

The text below walks through data of PubChem BioAssay AID1878 (Sanford-Burnham Center for Chemical Genomics, 2009).

Sequence of Dual specificity protein phosphatase 3 (Homo sapiens) (P51452 whole entry, looked up): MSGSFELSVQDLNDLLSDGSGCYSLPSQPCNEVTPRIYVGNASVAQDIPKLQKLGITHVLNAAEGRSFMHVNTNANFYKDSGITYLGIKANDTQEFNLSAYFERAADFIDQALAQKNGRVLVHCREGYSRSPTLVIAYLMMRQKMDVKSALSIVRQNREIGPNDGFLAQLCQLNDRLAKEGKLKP

The assay has as its target Dual specificity protein phosphatase 3 (Homo sapiens) (UniProt P51452). The experiment in a line: VHR1 phosphatase inhibitors, biochemical (AID 1878). Particulars: recombinant VHR phosphatase, fluorogenic substrate; at 13.3 µM; active compounds read high.
Consider `CSc1sccc1/C=C(/C#N)C(=O)c1ccco1`, for which the inhibition is 28.9%.

Regarding `CCCC(NC(=O)Cc1c(C)c2cc3c(C)c(C)oc3c(C)c2oc1=O)C(=O)N[C@@H](Cc1ccccc1)C(=O)O` (stereo partly specified), the inhibition was 68.8% (active). Take `CC(C)(C)C(=O)NN=C1CCC(c2ccccc2)CC1` (stereo unspecified): the inhibition is -3.9%.

Regarding `Cc1ccccc1-c1nc(CS(=O)(=O)CC(=O)NC2CCCC2)c(C)o1`, the inhibition was 7.2%. The same measure for `COc1cc(NC(=O)CN2C(=O)COc3ccc(S(=O)(=O)N4CCCCC4)cc32)cc(OC)c1`: -1.8%; for `CCOCCCNC(=O)c1cn(C)c2ccc(S(=O)(=O)N3CCCCC3)cc2c1=O`: 12.7%; for `CC(C)c1cc(N=NC(N)=O)cc(C(C)C)c1O`: 0.5%. For `O=[N+]([O-])c1cccc2c([As](=O)(O)O)cccc12`, the inhibition was 0.9%. With `COc1nc(Nc2nc3ccccc3c(=O)[nH]2)nc2ccc(C)cc12`, the inhibition is 89.8% (active). Take `CCn1cc(CCC(=O)NCCN2CCOCC2)c2ccccc21`: the inhibition is -13.7%. The same measure for `COc1ccc(OCC(=O)Nc2nc3c(s2)CCCC3)cc1`: 1.9%; for `CCC(CO)(CO)N(CC(=O)Nc1ccc(OC)cc1)CC(=O)Nc1ccc(OC)cc1`: 5.4%; for `CCOCCn1cnc2sc(C(=O)NCCCN3CCOCC3)c(C)c2c1=O`: 9.7%. `O=c1oc(-c2ccccc2Cl)nc2ccsc12`: the inhibition was 5.6%. As to `C=CCNC(=O)N1c2ccccc2Sc2ccccc21`, the inhibition was 26.2%.

In the case of `Cc1cccc(CSc2[nH]c(=O)ncc2C)c1`, the inhibition is 1%.

As for `NC(=O)c1ccc(NC(=O)CS(=O)(=O)c2cn(CC(=O)N3CCCC3)c3ccccc23)cc1`, the inhibition is -13.4%. Next, `CCc1ccc(/C=C/c2c([N+](=O)[O-])c(=O)n(C)c(=O)n2C)cc1`: 3.6%. The same measure for `CCc1nnc(NC(=O)COc2ccc3c(c2)OCO3)s1`: 5.7%; for `Nc1c2c(nc3c1CCCC3)CCCC2` (tested in a mixture with another compound): -12.1%; for `COC(=O)[C@@]1(Cc2ccc(F)cc2)[C@H]2c3cc(C(=O)N4CCCC4)n(CCc4ccccn4)c3C[C@H]2CN1C(=O)c1ccccc1`: -0.9%. On to `O=C(COc1ccccc1Cl)N1CCCCCCC1`, for which the inhibition is -0.6%. On to `CCOC(=O)CCNC(=O)N1CCC(CCC(=O)NCc2ccc(F)cc2)CC1`, for which the inhibition is -0.1%. The same measure for `Cc1cccc(-n2c(N)c(C(=O)N3CCN(C)CC3)sc2=S)c1`: 36.6%; for `COc1ccc(NC2CCCN(C(=O)c3ccc(CSC)o3)C2)cc1OC` (stereo unspecified): 20.5%; for `CCc1ccccc1NC(=O)C1CCCN1S(=O)(=O)c1ccc(-c2ccc(=O)[nH]n2)s1` (stereo unspecified): -1.8%.

As for `CCOc1ccccc1NC(=O)c1nnn(CC(=O)Nc2ccc3c(c2)OCO3)c1N`, the inhibition is -0.3%. Next, `NC(=S)N/N=C/c1ccc2cccc(OCc3ccccc3)c2n1`: 9.9%; `CC(C)C(=O)N1CCC(n2nccc2NC(=O)CCc2ccccc2)CC1`: -2.1%. On to `Cc1ccc(S(=O)(=O)N(C)C)cc1NC(=O)CN1CCCC1`, for which the inhibition was -0.5%.

Take `CCCOc1ccc(Cn2c(=O)oc3ccc(C)cc32)cc1`: the inhibition was 7.7%. With `O=c1[nH]c(=O)c2nc3c4ccccc4c4ccccc4c3nc2[nH]1`, the inhibition was 80.4% (active). The same measure for `Cc1c(Cl)cccc1NC(=O)c1cccc(OC(F)F)c1`: 29.2%; for `CCC1CCCCN1CCCNS(=O)(=O)c1ccc2c(c1)oc(=O)n2C` (stereo unspecified): -1.5%. Take `CC(=O)NCCC(=O)N(C)CC1CCN(CCc2cccc(C(F)(F)F)c2)CC1`: the inhibition is -21.4%. Next, `O=C(CSc1nc(-c2ccc(F)cc2)nc2c1Cc1ccccc1O2)Nc1cccc(C(=O)O)c1`: 96.6% (active).

With `CCOc1ccccc1NC(=O)C1CCN(C(=O)c2cccs2)CC1`, the inhibition is -20.3%.

Turning to `CCCn1c(C(O)c2ccc(OC)c(OC)c2)nc2ccccc21` (stereo unspecified), the inhibition was 7%. The same measure for `C/C(=N\NC(=O)CNC(=O)c1cccc(F)c1)c1ccc2ccccc2c1`: 1.1%; for `Cc1cc(C)c(S(=O)(=O)/N=C2/C=C(Sc3ncn[nH]3)C(=O)c3ccccc32)cc1C`: 15.8%. The same measure for `Cc1ccc2cc(CN(CC3CCCO3)C(=O)c3cccs3)c(=O)[nH]c2c1` (stereo unspecified): -11.2%; for `Cc1ccc(/C=N/N(C)C2=NS(=O)(=O)c3ccccc32)cc1`: 21.9%; for `CC(=O)Nc1c(-c2ccccc2)c2cc(Br)ccc2[nH]c1=O`: -0.4%. As to `CCN1CCN(CCCNC(=O)CN2C(=O)c3cccnc3Oc3ccc(Cl)cc32)CC1`, the inhibition is 14%. With `CC(C)(C)CN1CCN(Cc2c[nH]c3ccccc23)CC1CCO` (stereo unspecified), the inhibition was -9.5%.

On to `CCC1C(=O)C(C)(C)C(=O)OC1c1ccc([N+](=O)[O-])cc1` (stereo unspecified), for which the inhibition is -5.8%. As to `C=CCn1c(SCC(=O)c2c(C)[nH]c3ccccc23)nnc1-c1ccncc1`, the inhibition was 35.6%. The same measure for `CCc1cc2c(C)ccc(C)c2nc1SCC(=O)Nc1c[nH]c(=O)[nH]c1=O`: 27.1%. For the molecule `O=c1c2c3nc4ccccc4nc3n(-c3ccc4c(c3)OCCO4)c2ncn1C1CCCC1`, the inhibition was 96.5% (active). For the molecule `O=C(CSc1nnc(-c2ccccc2)o1)c1ccc2c(c1)OCCO2`, the inhibition was -8.7%.

On to `O=C(Nc1ccc(Cl)c(Cl)c1)Nc1ccccn1`, for which the inhibition was 3.2%.

For the molecule `Cc1cc(C(=O)N/N=C/c2cc([N+](=O)[O-])cc(C)c2O)n[nH]1`, the inhibition was 76.1% (active).

Take `CCOc1ccc(C(=S)N2CCCC2)c(OCC)c1`: the inhibition is -7.2%. In the case of `CN(C(=O)CSc1cn(CC(=O)N2CCOCC2)c2ccccc12)c1ccccc1`, the inhibition is -6.1%. On to `Cc1ccccc1CCN1CCCC(CN(C)C(=O)C(=O)c2ccco2)C1` (stereo unspecified), for which the inhibition was 9.9%. The same measure for `Cc1cc(C)c(S(=O)(=O)Nc2ccc(N(C)C)cc2)c(C)c1-n1cnnn1`: -1.2%. `O=C(CCCC(=O)N(CC(=O)NC1CCCC1)c1cccc(F)c1)Nc1ccccn1`: the inhibition is -10.4%.

For the molecule `c1ccc(-c2ccnc3nc(N4CCN(c5ccccc5)CC4)nn23)cc1`, the inhibition is 19%. The same measure for `Cc1ccc(CNc2ccc(N3CCOCC3)c(Cl)c2)cc1`: 8%. Next, `Cc1cc(C)cc(NS(=O)(=O)c2ccc(-c3cnc(C4CC4)o3)cc2)c1`: 13%. Consider `CN(CC1CCCN(CCc2ccc(F)cc2)C1)C(=O)CCC(N)=O` (stereo unspecified), for which the inhibition is -4.8%. The same measure for `O=C(c1cc(F)c(F)c(F)c1F)N1CCN(Cc2ccc3c(c2)OCO3)CC1`: -6.3%.

Turning to `Cn1c(=O)[nH]c(=O)c2c1[nH]c(=S)n2CCCc1ccccc1`, the inhibition was 2.5%. As to `Cc1nc2ccccc2c(=O)n1NC(=O)c1ccccc1`, the inhibition is -2%. Take `Cc1ccc(NC(=O)Cn2c(O)c(N=NC(N)=S)c3ccccc32)cc1`: the inhibition is 9.9%. With `COc1cccc(NC(=O)CN(C)S(=O)(=O)c2ccc3[nH]c(=O)oc3c2)c1`, the inhibition is 9%.

Take `COc1cc(CNc2ccc(N3CCOCC3)cc2)ccc1OCC(=O)NC(C)(C)C`: the inhibition is 2.1%. Next, `O=C(CCN1C(=O)/C(=C\C=C\c2ccccc2)SC1=S)Nc1ccc(C(=O)O)cc1`: 98.7% (active); `CC(C)=C(NC(=O)c1ccccc1)C(=O)NCCc1nc2ccccc2[nH]1`: 26.9%; `CCOc1ccc(CNC(=O)c2cccc(NC(=O)C3=C(C)OCCS3)c2)cc1`: 5.4%. Next, `CCOC(=O)C1=C(N)n2c(s/c(=C\c3ccncc3)c2=O)=C(C(=O)OCC)C1c1ccncc1` (stereo unspecified): 39.4%; `CCCCNC(=O)CCc1c(C)nc2c(c(C)nn2-c2ccccc2)c1C`: -6.7%; `CC1=CC(=C2C=CC(=O)C=C2)C=C(C)N1C`: 4.7%. The same measure for `Cn1c(=O)c2c(ncn2CCOc2ccc(F)cc2)n(C)c1=O`: -6.4%; for `CCOc1cc2[nH]c(=S)n(Cc3ccc(C(=O)NCCCOC)cc3)c(=O)c2cc1OCC`: 11.5%; for `Cc1ccc(OCCCCN2CCCCC2)cc1`: 6.5%.

Consider `Cn1c2ccccc2c(=O)c2c(=O)n(C3CCCCCC3)c(C3CCCCC3)nc21`, for which the inhibition was 95.7% (active). Next, `Cc1ccc2c(c1)N(CC(=O)NCCCN1CCCCC1C)C(=O)c1cccnc1O2` (stereo unspecified): -7.1%. Turning to `N#Cc1nc(-c2ccc(OCc3ccc(Cl)cc3)cc2)oc1N1CCC(C(N)=O)CC1`, the inhibition was 93.5% (active). Next, `CCN1C(=O)N(c2ccc(C(C)=O)cc2)S(=O)(=O)c2ccccc21`: -4.4%; `COc1ccc(N(C)S(=O)(=O)c2ccc3c(c2)NC(=O)CC(=O)N3)c(OC)c1`: 7.8%; `CC1CCCCN1CCCNC(=O)Cn1c(=O)c2cccn2c2ccccc21` (stereo unspecified): -1.3%. Take `C/C(N)=C(/C#N)C(=O)COC(=O)c1cc(-c2ccc(Br)cc2)nc2ccccc12`: the inhibition was -2.7%. In the case of `Cc1ccc(N2C(=O)CC(N3CCN(S(=O)(=O)c4ccccc4)CC3)C2=O)c(C)c1` (stereo unspecified), the inhibition is -2.4%. As for `Cn1nc(C(=O)NCCCN2CCCCC2)c2c1-c1ccccc1S(=O)(=O)C2`, the inhibition was -6.6%. Next, `COc1ccc(NC(=O)NCCN2CCCCC2)cc1`: -10.3%; `COC(=O)C1CCN(Cc2c(C(=O)N3C[C@@H](C)O[C@@H](C)C3)nc3ccc(Cl)cn23)CC1`: 19%. For `CC1CCCCN1CCCNC(=O)CCCN1C(=O)c2cccnc2Sc2ccccc21` (stereo unspecified), the inhibition was -12.7%. The same measure for `O=C(Cn1ccnc1)c1ccc(Cl)cc1`: 14.8%. Next, `COc1c(C(=O)Nc2ccc3[nH]c(=O)[nH]c3c2)cc2ccccc2c1Br`: 13.6%. For `COC(=O)CCCC(=O)N1CCC(n2nccc2NC(=O)CCOc2ccccc2)CC1`, the inhibition is 7.4%. Consider `CN1C(=O)CN=C(c2ccc(Cl)cc2)c2cc(Cl)ccc21`, for which the inhibition is 16%.

As to `Clc1nccnc1N/N=C/c1ccc(Br)cc1`, the inhibition is 1.6%. The same measure for `CCN(CC)CCCNC(=O)c1oc2ccc3c(c2c1C)C(O)CC(C)(C)O3` (stereo unspecified): -1.6%. Consider `O=C(Nc1ccc2oc(-c3cccnc3)nc2c1)c1ccc2c(c1)OCCO2`, for which the inhibition was 62.5% (active). Next, `CN1CC(=O)N2Cc3[nH]c4ccccc4c3C[C@H]2C1=O`: 11.2%.
